The target in experiment [1] is Glutathione peroxidase 1 (Homo sapiens) (UniProt P07203). As to the kind of experiment: Primary qHTS Assay for Inhibitors of Recombinant Selenoprotein Glutathione Peroxidase 1 (GPX1) (AID 1845191). For activity, negative = inhibition: % is set by controls: 0 for no effect and ±100 for the full control effect. Note: nearly all actives have a fitted effect of over 65% in size. In outline:
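GR-coupled readout: NADPH consumption tracked by fluorescence, ex 340/em 450 nm, at t=0 and after 15 min at RT. Final mix 10 nM GPX1, 1 mM GSH, 0.5 mM CHP, 0.5 mM NADPH, 100 nM GR, 0.01% BSA, following 30 min enzyme–compound preincubation.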
On the technique in general: qHTS replaces the single test concentration by a dilution series.

The target in experiment [2] is Phospholipid hydroperoxide glutathione peroxidase GPX4 (Homo sapiens) (UniProt P36969). As to the kind of experiment: Primary qHTS Assay for Inhibitors of Recombinant Selenoprotein Glutathione Peroxidase 4 (GPX4) (AID 1845192). Note: nearly all actives have a fitted effect of over 65% in size. Summed up: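 Steps: GPX4 plus compound, 30 min RT; add GR/GSH/NADPH master mix; start with cumene hydroperoxide; read 340/450 nm fluorescence at 0 and 15 min. Finals were 200 nM GPX4, 1 mM GSH, 0.5 mM CHP, 0.5 mM NADPH, 100 nM GR.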

Experiment [3] has as its target Luciferin 4-monooxygenase (Photinus pyralis) (UniProt P08659). As to the kind of experiment: Primary firefly luciferase (FLuc) qHTS assay for identification of artifact compounds. (AID 1845220). Note: nearly all actives have a fitted effect of over 60% in size. Summed up:
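D-luciferin and ATP (10 uM each, final) in Tris acetate buffer pH 7.6 were incubated with compounds for 15 min at room temperature. The reaction was started with 10 nM Photinus pyralis luciferase and luminescence read after 5 min. Percent inhibition was fitted to a 4-parameter Hill equation.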

A short description of experiment [4]: Primary fluorescence-based thiol-reactive (MSTI) qHTS assay for identification of artifact compounds. (AID 1845221).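 For activity change, negative = thiol reactive: series mostly up to about 54 µM; thiol-reactive compounds lower the probe fluorescence signal.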 Note: nearly all actives have a fitted effect of over 65% in size. Note: potency is the fitted concentration of half-maximal effect. Summed up:
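One-hour, room-temperature, dark incubation of compound with 4 uM MSTI in PBS (pH 7.4, 2% DMSO) precedes a fluorescence read at 525 nm excitation, 598 nm emission; Hill-equation fitting yields concentration-response values.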

The test system of experiment [5] is Nanoluciferase (engineered Oplophorus gracilirostris luciferase). As to the kind of experiment: Primary Nanoluciferase (NLuc) qHTS assay for identification of artifact compounds. (AID 1845222).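 Note: series mostly up to about 54 µM; 0% = DMSO and -100% = no enzyme.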 In outline:
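Diluted conditioned medium from NLuc-expressing S16 cells treated with compounds for 15 min at room temperature, then Nano-Glo substrate added; luminescence read after 5 min. Percent inhibition versus no-enzyme and DMSO controls fitted to 4-parameter Hill equation.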

Results filed as inconclusive are left out. Calls of active or inactive are those of the source. Calls come from the whole dose curve; as a rule, active = well fitted curve in the direction sought with a large enough effect; inconclusive = small, poorly fitted or top-dose-only effect, or another doubt; inactive = no such curve, though single readings can be large; an effect the other way counts as inactive or inconclusive.

Sequence of Phospholipid hydroperoxide glutathione peroxidase GPX4 (Homo sapiens) (P36969 whole entry, looked up): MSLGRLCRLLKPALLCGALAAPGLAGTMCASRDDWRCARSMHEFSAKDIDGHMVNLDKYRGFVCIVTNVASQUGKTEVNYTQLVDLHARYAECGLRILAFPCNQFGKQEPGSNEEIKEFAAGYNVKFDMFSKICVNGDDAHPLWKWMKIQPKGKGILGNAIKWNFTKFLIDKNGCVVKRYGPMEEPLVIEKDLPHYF
Sequence of Glutathione peroxidase 1 (Homo sapiens) (P07203 whole entry, looked up): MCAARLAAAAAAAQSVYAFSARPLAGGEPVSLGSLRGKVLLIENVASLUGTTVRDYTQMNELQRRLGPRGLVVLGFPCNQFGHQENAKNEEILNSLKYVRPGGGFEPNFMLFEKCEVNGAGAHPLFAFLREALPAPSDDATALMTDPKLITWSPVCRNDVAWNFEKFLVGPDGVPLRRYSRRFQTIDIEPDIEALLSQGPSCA

As for `C=CC(=O)Nc1cc(-n2c(=O)ccc3cnc4ccc(-c5ccc(NS(C)(=O)=O)cc5)cc4c32)ccc1C`, the Potency result in experiment [1], in experiment [2], in experiment [3], in experiment [4] and in experiment [5] was “inactive” throughout.

As to `O=S(=O)(c1ccc(Cl)cc1)N1CCN(c2ccnc3cc(Cl)ccc23)CC1`, the Potency entry in experiment [1], in experiment [2], in experiment [3], in experiment [4] and in experiment [5] was “inactive” throughout.

For `C/C=C(\C)C(=O)OC1C(C)C2(O)C(C=C(CO)CC3(O)C(=O)C(C)=CC32)C2C(C)(C)C12OC(C)=O` (stereo not given), the Potency result in experiment [1], in experiment [2], in experiment [3], in experiment [4] and in experiment [5] was “inactive” each time.

Turning to `CC(=O)O[C@@H]1C[C@@]2(C)C(CC[C@]3(C)C2CC=C2C4CC(C)(C)CC[C@]4(C(=O)O)CC[C@]23C)C(C)(C)[C@H]1O` (stereo not given in full), the Potency result in experiment [1], in experiment [2], in experiment [3], in experiment [4] and in experiment [5] was “inactive” throughout.

With `CC1(C)CC[C@]23CO[C@@]4(CCC5[C@@]6(C)CC[C@H](O[C@@H]7OC[C@H](O[C@@H]8O[C@H](CO)[C@@H](O)[C@H](O)[C@H]8O[C@@H]8OC[C@@H](O)[C@H](O)[C@H]8O)[C@H](O)[C@H]7O[C@@H]7O[C@H](CO)[C@@H](O)[C@H](O)[C@H]7O)[C@@](C)(CO)C6CC[C@@]5(C)[C@]4(C)C[C@H]2O)[C@@H]3C1` (stereo not given in full), the Potency result in experiment [1] and in experiment [2] was “inactive” in each case. Also, the outcome in experiment [3] is “inactive [at 11.6 µM]”. Further, in experiment [4], the activity change, negative = thiol reactive is 317% [at 11.5 µM] (inactive). In addition, the activity, negative = inhibition in experiment [5] is 3.72% [at 11.6 µM] (inactive).

In the case of `CC(=O)O[C@@H]1CC[C@@]2(C)C(CC[C@]3(C)C2[C@H](O)C=C2[C@H]4[C@@H](C)[C@H](C)CC[C@]4(C)CC[C@]23C)[C@@]1(C)C(=O)O` (stereo not given in full), the Potency entry in experiment [1], in experiment [2], in experiment [3], in experiment [4] and in experiment [5] was “inactive” each time.

For `CC(=O)O[C@@H]1[C@@H](OC(C)=O)[C@H](C)O[C@@H](O[C@H]2[C@@H]3C=CO[C@@H](O[C@@H]4O[C@H](CO)[C@@H](O)[C@H](O)[C@H]4O)[C@@H]3[C@@]3(CO)O[C@@H]23)[C@@H]1OC(=O)/C=C/c1ccccc1`, the Potency entry in experiment [1], in experiment [2], in experiment [3], in experiment [4] and in experiment [5] was “inactive” each time.

As for `COc1ccc(C(=O)Nc2c(Cl)cncc2Cl)cc1OC1CCCC1`, the Potency result in experiment [1], in experiment [2], in experiment [3], in experiment [4] and in experiment [5] was “inactive” throughout.

On to `O=C(Nc1ccc(C(F)(F)F)cn1)N1CCN(c2ncccc2C(F)(F)F)CC1`, for which the Potency entry in experiment [1], in experiment [2], in experiment [3], in experiment [4] and in experiment [5] was “inactive” throughout.

As for `COC1=CC(=O)C=C(C)C12Oc1c(Cl)c(OC)cc(OC)c1C2=O` (stereo not given), the Potency result in experiment [1], in experiment [2], in experiment [3], in experiment [4] and in experiment [5] was “inactive” each time.

Take `CC(=O)OC1CC2(C)C(CCC(C)C23Cc2c(O)cc(CO)c(C=O)c2O3)C(C)(C)C1O` (stereo not given): the Potency result in experiment [1], in experiment [2], in experiment [3], in experiment [4] and in experiment [5] was “inactive” in each case.

Turning to `O=C1Nc2nc(-c3c(O)cccc3OCC3CC3)cc([C@@H]3CCCNC3)c2CO1`, the Potency entry in experiment [1], in experiment [2], in experiment [3], in experiment [4] and in experiment [5] was “inactive” each time.

Regarding `O=c1cc(N2CCOCC2)nc2c3ccccc3ccn12`, the Potency entry in experiment [1], in experiment [2], in experiment [3], in experiment [4] and in experiment [5] was “inactive” each time.

In the case of `C[C@]12CC[C@@H]3c4ccc(O)c(O)c4CC[C@H]3[C@@H]1CCC2=O`, the Potency result in experiment [1], in experiment [2], in experiment [3] and in experiment [5] was “inactive” throughout. The Potency in experiment [4] was 0.947 µM (active).

For `C[C@H](Oc1cc(-c2cnn(C3CCNCC3)c2)cnc1N)c1c(Cl)ccc(F)c1Cl`, the Potency entry in experiment [1], in experiment [2], in experiment [3], in experiment [4] and in experiment [5] was “inactive” in each case.

On to `C#CCCCn1cc(-c2cccc3c2N[C@H](C)CC(=O)N3)cn1`, for which the Potency entry in experiment [1], in experiment [2], in experiment [3], in experiment [4] and in experiment [5] was “inactive” throughout.

Take `O=C(Nc1cccc(C(F)(F)F)c1)Nc1ccc(Br)cc1-c1nn[nH]n1`: the Potency result in experiment [1], in experiment [2], in experiment [3], in experiment [4] and in experiment [5] was “inactive” in each case.

Take `Cc1ccc(S(=O)(=O)N2CCC[C@H]2c2ccc(F)cc2)cc1`: the Potency result in experiment [1], in experiment [2], in experiment [3], in experiment [4] and in experiment [5] was “inactive” in each case.

`C/C=C/C=C/C=C/C(=O)O[C@@H]1C=C(CO)C(O)(C(=O)OC)[C@@]2(C)CCCC(C)(C)C12` (stereo not given in full): the Potency entry in experiment [1], in experiment [2], in experiment [3], in experiment [4] and in experiment [5] was “inactive” in each case.

With `CCn1c(=O)n([C@H]2CCCN(c3nccc(-c4cc5ccccc5o4)n3)C2)c2ccccc21`, the Potency entry in experiment [1], in experiment [2], in experiment [3], in experiment [4] and in experiment [5] was “inactive” in each case.

Regarding `CC1=CC2/C=C(\C)CCC(O)C/C=C/C(=O)OC23C(=O)NC(CC(C)C)C3C1C` (stereo not given), the Potency result in experiment [1], in experiment [2], in experiment [3], in experiment [4] and in experiment [5] was “inactive” each time.

On to `Fc1ccc2[nH]ccc2c1-c1nc(N2CCOCC2)c2sc(CN3CCN(CC4CC4)CC3)cc2n1`, for which the Potency result in experiment [1], in experiment [2], in experiment [3], in experiment [4] and in experiment [5] was “inactive” in each case.

These data come from PubChem BioAssay (NCATS).
